# Where “and” joins values, the source holds several entries; their conditions need not be identical. Identical values can stand only once. Results filed as inconclusive are left out.
# Experiment: qHTS Assay for Lipid Storage Modulators (AID 1519)
# Conditions: Drosophila S3 cells, BODIPY lipid droplet/cell ratio, laser cytometry; measured here: cell count channel max response; cells loaded with oleic acid
# How it was run: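 Cells seeded at 5,000 per well were treated with compounds over a concentration series and loaded with oleic acid (400 uM, as added). Lipid droplet fluorescence (488 nm excitation, 500-530 nm channel) was read by laser-scanning cytometry and normalized to 20 uM Triacsin C.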
row,SMILES,max response
1,O=C(O)CCCC[C@@H]1CCSS1,-26.8%
2,CCCCCCCCCCCCCCCCCCNC(=O)OCC(COP(=O)([O-])OCC[n+]1ccsc1)OC (configuration not stated),-16.2%
3,O=C(OCc1ccccc1)c1ccccc1,-2.84%
4,Cc1c(N)c(=O)n(-c2ccccc2)n1C,3.27% and 4.31%
5,C[C@@H](CN1CCC(Cc2ccccc2)CC1)[C@@H](O)c1ccc(O)cc1,15.4%
6,NCCCS(=O)(=O)O,17.3%
7,O=C(Nc1cccc(C(=O)Nc2ccc(S(=O)(=O)O)c3cc(S(=O)(=O)O)cc(S(=O)(=O)O)c23)c1)Nc1cccc(C(=O)Nc2ccc(S(=O)(=O)O)c3cc(S(=O)(=O)O)cc(S(=O)(=O)O)c23)c1,-8.67%

# Same assay, conditions: Drosophila S3 cells, BODIPY lipid droplet/cell ratio, laser cytometry; measured here: lipid channel max response; cells loaded with oleic acid
row,SMILES,max response
1,S=C(S)OC1CC2CC1C1CCCC21 (configuration not stated),-14.9%
2,N[C@@H](CC(=O)O)C(=O)O,-3.65% and 51.4%
3,CC(C(=O)O)c1ccc(C(=O)c2cccs2)cc1 (configuration not stated),31%
4,Oc1ccccc1O,-25.6%
5,CCCCCCCC/C=C\CCCCCCCC(=O)NCCO,20.6%
6,CCN1/C(=C/C(C)=O)Sc2ccc(OC)cc21,-21.7%
7,S=c1[nH]c2ccccc2s1,29.5%
8,O=c1[nH]c2ccccc2n1CCCN1CCN(C(c2ccccc2)c2ccccc2)CC1,44%
9,CCCCCCCCCCCCCCCCCC(=O)NCC(COP(=O)([O-])OCC[N+](C)(C)C)OCC (configuration not stated),12.1%
10,O=c1[nH]c2cc(Cl)c(Cl)cc2[nH]c1=O,-51.3%
11,COc1cc(OC)c(/C=C2/C(=O)Nc3ccccc32)c(OC)c1,28.6%
12,Nc1ccc(O)c(C(=O)O)c1,-4.44%
13,CC(C)NC[C@H](O)COc1cccc2[nH]ccc12,-1.16%
14,CCCCCCCCCCCCCCCC(=O)OC(CC(=O)O)C[N+](C)(C)C (configuration not stated),25.7%
15,O=C1NC(O)=NC1(c1ccccc1)c1ccccc1,-13.3%
16,CCCSc1ccc2nc(NC(=O)OC)[nH]c2c1,-10.3% and -11.2%
17,N[C@H](CCCP(=O)(O)O)C(=O)O,-5.72% and -16.1%
18,O=C(c1cc(O)c(O)c([N+](=O)[O-])c1)c1ccccc1F,-15.8%
19,CN(C)c1ccc(/C=C2\C(=O)Nc3ccccc32)cc1,-23.7%
20,O=C(/C=C/c1ccc(O)c(O)c1)OCCc1ccccc1,-17.2% and -81.3%
21,O=C1CN(/N=C/c2ccc([N+](=O)[O-])o2)C(=O)N1,14.3%
22,O=S(=O)(c1cccc2c(I)cccc12)N1CCCNCC1,-5.07%
23,CCCN(CC1CC1)c1nc(C)nc(Nc2c(Cl)cc(Cl)cc2Cl)c1Cl,-15.8%
24,O=C(O)CCCC[C@@H]1CCSS1,-29%
25,CCCCCCCCCCCCCCCCCCNC(=O)OCC(COP(=O)([O-])OCC[n+]1ccsc1)OC (configuration not stated),-15%
26,O=C(OCc1ccccc1)c1ccccc1,6.88%
27,Cc1c(N)c(=O)n(-c2ccccc2)n1C,6.06% and 9.92%
28,C[C@@H](CN1CCC(Cc2ccccc2)CC1)[C@@H](O)c1ccc(O)cc1,14.5%
29,NCCCS(=O)(=O)O,22.8%
30,O=C(Nc1cccc(C(=O)Nc2ccc(S(=O)(=O)O)c3cc(S(=O)(=O)O)cc(S(=O)(=O)O)c23)c1)Nc1cccc(C(=O)Nc2ccc(S(=O)(=O)O)c3cc(S(=O)(=O)O)cc(S(=O)(=O)O)c23)c1,-6.27%

# From PubChem BioAssay (NCATS)
